Assay [1] in a line: qHTS profiling of the MIPE4 collection as inhibitors of Plasmodium falciparum (3D7) proliferation (AID 743344).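 Note: scaled between DMSO vehicle wells and 0.29 µM artemisinin as full inhibition.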 To be noted: P. falciparum 3D7 in erythrocytes, SYBR Green DNA fluorescence, 72 h; at 28.5 µM. A digest of the protocol:
(§1)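 Erythrocytes infected with P. falciparum (0.3% parasitemia, 2.5% hematocrit) incubated with compounds 72 h at 37 C, 5% CO2. Lysis with saponin/Triton buffer containing SYBR Green I, overnight at room temperature in the dark; DNA fluorescence (485/535 nm) normalised to 0.29 uM artemisinin and DMSO.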
Background: qHTS replaces the single test concentration by a dilution series.

A short description of assay [2]: qHTS profiling of the MIPE4 collection as inhibitors of Plasmodium falciparum (DD2) proliferation (AID 743345). To be noted: P. falciparum Dd2 in erythrocytes, SYBR Green DNA, 72 h; at 28.5 µM unless noted. In a few lines:
as §1

Assay [3] can be described thus: qHTS profiling of the MIPE4 collection as inhibitors of Plasmodium falciparum (HB3) proliferation (AID 743347).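 Note: plate controls were DMSO vehicle wells for no effect and artemisinin wells for full effect.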 The following applies: P. falciparum HB3 in erythrocytes, SYBR Green DNA, 72 h; at 28.5 µM. In a few lines: as §1
Assay [4] in a line: High-throughput drug toxicity screening in the BPDCN cell line Gen2.2 (AID 1224824).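 Note: cells exposed to compounds for 48 h before reading.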 To be noted: Gen2.2 BPDCN cells; at 45.8 µM (top of the series). A digest of the protocol:
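Gen2.2 cells (500/well) in phenol red-free RPMI with 10% FBS were exposed to compounds for 48 h at 37 °C, 5% CO2. Viability was read by CellTiter-Glo luminescence and normalized to DMSO (100%) and 9.2 uM bortezomib (0%).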

Assay [5] is described as follows: qHTS assay for cell viability of the p53RE-bla HCT-116 cell line (AID 743292; active = well fitted cell-killing curve with a large enough effect; note: % is set by controls: 0 for no effect and ±100 for the full control effect; nearly all actives have a fitted effect of over 55% in size). The following applies: p53RE-bla HCT-116 viability, ATP luminescence, 16 h; series mostly up to 95 µM. In a few lines: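 CellSensor p53RE-bla HCT-116 cells, 4,000/well, preincubated 5 h at 37 C, then exposed to compounds in DMSO for 16 h at 37 C. Viability read as CellTiter-Glo luminescence (intracellular ATP) after 30 min at room temperature.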

Assay [6] in a line: qHTS profiling for inhibitors of Plasmodium falciparum (3D7) proliferation (AID 743322).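 Note: infected erythrocytes exposed to compound for 72 h before lysis; 100% = DMSO vehicle wells and 0% = 0.29 µM artemisinin.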 The following applies: P. falciparum 3D7 proliferation; at 28.7 µM (top of the series) unless noted. In a few lines:
as §1

A short description of assay [7]: qHTS profiling for inhibitors of Plasmodium falciparum (DD2) proliferation (AID 743323). The following applies: lower = more inhibition; at 28.7 µM (top of the series) unless noted. In a few lines: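 1536-well qHTS; infected RBCs 0.3% parasitemia/2.5% Hct final; cpd 72 h 37 C 5% CO2; lysis buffer + SYBR Green I, o/n RT dark; FI 485/535; norm. to 0.29 uM artemisinin and DMSO, plate-stack corrected.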

Records with an inconclusive call do not appear. Activity calls are given as the source filed them. Unless noted, the rule behind the calls is not given here.

`CC=C(C)C(=O)O[C@H]1C(C)=C2[C@@H]3OC(=O)[C@@](C)(O)[C@@]3(O)[C@@H](OC(=O)CCC)C[C@](C)(OC(C)=O)[C@@H]2[C@@H]1OC(=O)CCCCCCC` registered a parasite growth, % of DMSO control in assay [1] of 15.2%. The molecule also yielded a parasite growth remaining, % of DMSO control (lower = more inhibition) in assay [2] of 8.2%. The molecule further gave a growth, % of control in assay [3] of 8.71%. Moreover, the cell viability, % of control (lower = more cytotoxic) in assay [4] was found to be 12.1%.
On the same counts, the results for `O=C1CCC[C@@H]2[C@H]3CCCN4CCC[C@@H](CN12)[C@@H]34` are 91.5%, 97.9%, 96.2% and 219%.
Take `CCOC(=O)c1c(C(C#N)=CN)c2ccc(Cl)c(Cl)c2n1C`: the parasite growth, % of DMSO control in assay [1] is 90%. In assay [2], this molecule had a parasite growth remaining, % of DMSO control (lower = more inhibition) of 97.1%. Besides, in assay [3], the growth, % of control was 89.6%. For the same molecule, the cell viability, % of control (lower = more cytotoxic) in assay [4] turned out to be 130%.
`Clc1cnc(Oc2ccc(Oc3ncc(Cl)cc3Cl)cc2)c(Cl)c1`: in assay [5], the Potency entry is “inactive”.
`C/C=C(/C)C(=O)O[C@H]1C(C)=C2[C@H]([C@@H]1OC(=O)CCCCCCC)[C@@](C)(OC(C)=O)C[C@H](OC(=O)CCC)[C@@]1(O)[C@H]2OC(=O)[C@@]1(C)O`: the remaining parasite growth % (stronger effect = lower value) in assay [6] was -0.149%. The activity, percent of control in assay [7] was 1.02%.

The values are drawn from PubChem BioAssay (NCATS).
